40 compounds from PubChem BioAssay (NCATS) can be followed below.

Results filed as inconclusive are left out. Entries that show only a call come without a potency. Activity calls are given as the source filed them. Calls follow the shape of the dose curve; as a rule, active = well fitted cell-killing curve with a large enough effect; inconclusive = small, poorly fitted or top-dose-only effect, or effect the other way; inactive = no such curve, though single readings can be large or run the other way. Non-standard residues stand in square brackets, D forms with d. Residues, ends and D or L forms follow the SMILES beside them. *: point of attachment. Nva = CCC[C@H](N)C(=O)O; Cbz = O=C(OCc1ccccc1)*
Potency is read from the fitted curve at half-maximal effect.

The experiment can be described thus: qHTS of pediatric cancer cell lines to identify multiple opportunities for drug repurposing: Confirmatory screen for Rh30 cells (AID 1347126). Also: nearly all actives have a fitted effect of over 55% in size. The note with it: Rh30 rhabdomyosarcoma cell viability; series mostly up to 45.9 µM. The text has this:
Drug repurposing or repositioning has been offered as a strategy for drug development in oncology programs. This approach has special potential for childhood cancers and other rare or orphan diseases, where the expected return on new drug development has been a disincentive to pharmaceuticals.
In this project we exploit the poly-pharmacology of drugs to discover new indications via phenotypic screening of a panel of 19 well-characterized cell lines derived from solid tumors seen in children and adolescents. The goal is to identify approved drugs with previously unrecognized anticancer properties that has the potential to reveal new mechanisms and biological processes involved in carcinogenesis or drug resistance. We employed a titration-based paradigm (quantitative high-throughput screening or qHTS), where all compounds were tested at multiple concentrations for their effect on cell viability. Concentration-response curves (CRCs) were derived directly from the primary screen, and both potency and efficacy values were used to identify compounds with robust bioactivity profiles. We screened the NIH Chemical Genomics Center (NCGC) Pharmaceutical Collection (NPC) and Mechanism Interrogation Plate (MIPE) small molecule collections of approved and investigational compounds against these cell lines; and measured metabolically active cells after 48 hours of compound treatment as a proxy for cell viability.
Assay Submitter: Nathalia J. Martinez, National Center for Advancing Translational Sciences, National Institutes of Health, Rockville, MD, USA; email: natalia.martinez@nih.gov
[1] Shen, M et al. Quantitative high-throughput phenotypic screening of pediatric cancer cell lines identifies multiple opportunities for drug repurposing. Oncotarget 2017 Dec 19;9(4):4758-4772. PMID 29435139.
The cells were obtained from University of North Carolina (UNC), Pediatric Preclinical Testing Program (PPT), and Coriell Institute (CI).
qHTS cell viability assay:
Cells were assayed in growth media at a density of 500-1,000 cells/well. Five microliters of cells were dispensed into 1,536-well, white, solid-bottom, TC-treated plates (Greiner Bio One) using a multidrop dispenser and incubated at 37 degrees C, 5% CO2, under a humidified atmosphere for 5 hours. Twenty-three nanoliters of compounds and controls (neutral control DMSO or positive control bortezomib at final concentration of 2.3 µM) were subsequently transferred by Kalypsys pintool. For primary screens, the MIPE collection was tested at 11-point dilutions (final concentrations range from 0.78 nM to 46 µM) and the NPC collection at 8-point dilutions (final concentrations range from 0.59 nM to 46 µM). Compounds tested in follow-up screens were assayed at 11-point dilutions. Cells were incubated for 48 hours, followed by addition of 3 µL of CellTiter-Glo (Promega). After a 15 min incubation at room temperature, samples were analyzed for luminescence intensity using a ViewLux High-throughput CCD imager equipped with clear filters.
In general terms: In qHTS, concentration-response curves come from the screen itself.
Consider `NS(=O)(=O)OC[C@@H]1C[C@@H](n2ccc3c(N[C@H]4CCc5ccccc54)ncnc32)C[C@H]1O`, for which the Potency entry is “inactive”.
As to `O=C(NC1CC1)c1cccc(-c2ccc3c(NC(=O)C4CC4)n[nH]c3c2)c1`, the Potency result is “inactive”.
Regarding `C=CCNC1=C2C[C@@H](C)C[C@H](OC)[C@@H](O)[C@@H](C)C=C(C)[C@H](OC(N)=O)[C@@H](OC)C=CC=C(C)C(=O)NC(=CC1=O)C2=O`, the Potency was 4.14 µM (active).
Consider `COc1cccc2c1C(=O)c1c(O)c3c(c(O)c1C2=O)C[C@@](O)(C(C)=O)C[C@H]3O[C@H]1C[C@H](N)[C@H](O)[C@H](C)O1`, for which the Potency result was “inactive”.
For the compound `N#Cc1c(NC(=O)c2cccc3ccccc23)sc2c1CCCC2`, the Potency entry is “inactive”.
Regarding `COc1ccc(C(C)=O)c(O)c1`, the Potency entry was “inactive”.
For the compound `Cc1ccc([N+](=O)[O-])cc1S(=O)(=O)N(C)N=Cc1cnc2ccc(Br)cn12`, the Potency is 4.65 µM (active).
In the case of `CC(=O)O[C@H]1C[C@@H]2CC[C@H]3[C@H]4C[C@H]([N+]5(C)CCCCC5)[C@@H](OC(C)=O)[C@@]4(C)CC[C@@H]3[C@@]2(C)C[C@H]1N1CCCCC1`, the Potency is 8.27 µM (active).
Turning to `COc1cc(OC)c(C=CS(=O)(=O)Cc2ccc(OC)c(NCC(=O)O)c2)c(OC)c1`, the Potency entry was “inactive”.
With `COc1cc([C@@H]2c3cc4c(cc3[C@H](O)[C@H]3COC(=O)[C@@H]23)OCO4)cc(OC)c1OC`, the Potency entry is “inactive”.
For `CN(C)c1ccc(C(=O)NCCCCCCC(=O)NO)cc1`, the Potency was 3.29 µM (active).
Take `COC1=C2C[C@@H](C)C[C@H](OC)[C@@H](O)[C@@H](C)C=C(C)[C@H](OC(N)=O)[C@@H](OC)C=CC=C(C)C(=O)NC(=CC1=O)C2=O`: the Potency was 1.31 µM (active).
In the case of `CCC[C@@H](C=O)NC(=O)[C@H](CC(C)C)NC(=O)[C@H](CC(C)C)NC(=O)OCc1ccccc1` (Cbz-Leu-Leu-[Nva]-aldehyde), the Potency is 4.14 µM (active).
For the compound `O=C(O)c1ccc(Nc2ncc3c(n2)-c2ccc(Cl)cc2C(c2c(F)cccc2F)=NC3)cc1`, the Potency result was “inactive”.
Then `CC(C)NC[C@@H](C(=O)N1CCN(c2ncnc3c2[C@H](C)C[C@H]3O)CC1)c1ccc(Cl)cc1`, with 8.27 µM (active); and `COc1cc([C@@H]2c3cc4c(cc3[C@@H](O[C@@H]3O[C@@H]5CO[C@@H](c6cccs6)O[C@@H]5[C@H](O)[C@@H]3O)[C@H]3COC(=O)[C@H]23)OCO4)cc(OC)c1O`, with 1.31 µM (active); and `CN[C@H]1[C@@H](O)[C@@H]2O[C@@H]3O[C@H](C)CC(=O)[C@]3(O)O[C@@H]2[C@@H](NC)[C@H]1O`, with “inactive”.
Turning to `CCN(CC)Cc1ccc2cc(COC(=O)Nc3ccc(C(=O)NO)cc3)ccc2c1`, the Potency entry is “inactive”.
In the case of `COc1ccc(C[C@@H](C)[C@@H](C)Cc2ccc(OC)c(OC)c2)cc1OC`, the Potency entry is “inactive”.
On to `C=CC(=O)N1CCc2ccc(-n3c(=O)ccc4cnc5ccc(-c6cnn(C)c6)cc5c43)cc21`, for which the Potency is 5.22 µM (active).
In the case of `O=S(=O)(O)CCSSCCS(=O)(=O)O`, the Potency result is “inactive”.
Regarding `CC(C)C[C@H](NC(=O)CNC(=O)c1cc(Cl)ccc1Cl)B1OC(=O)CC(CC(=O)O)(C(=O)O)O1` (stereo not given in full), the Potency is 2.33 µM (active).
Then `CC(C=CC(=O)NO)=C[C@@H](C)C(=O)c1ccc(N(C)C)cc1`, with “inactive”; and `COc1ccc(S(=O)(=O)Nc2cccnc2Nc2ccc(O)cc2)cc1`, with “inactive”; and `Cc1nc(NC(=O)N2CCC[C@@H]2C(N)=O)sc1-c1ccnc(C(C)(C)C(F)(F)F)c1`, with 5.22 µM (active).
For the compound `COc1cc2c(cc1OC)[C@@H]1C(=O)c3ccc4c(c3O[C@@H]1CO2)C=CC(C)(C)O4`, the Potency is 1.85 µM (active).
Regarding `CC(C)C[C@@H](C=O)NC(=O)[C@H](CC(C)C)NC(=O)[C@H](CC(C)C)NC(=O)OCc1ccccc1` (Cbz-Leu-Leu-Leu-aldehyde), the Potency is 3.29 µM (active).
Regarding `Nc1nc2c(c(=O)[nH]1)N(C=O)[C@H](CNc1ccc(C(=O)N[C@@H](CCC(=O)O)C(=O)O)cc1)CN2`, the Potency entry was “inactive”.
With `CC(=O)[C@]1(O)Cc2c(O)c3c(c(O)c2[C@@H](O[C@H]2C[C@H](N)[C@@H](O)[C@H](C)O2)C1)C(=O)c1ccccc1C3=O`, the Potency result was “inactive”.
Regarding `C#CCC(Cc1cnc2nc(N)nc(N)c2n1)c1ccc(C(=O)N[C@@H](CCC(=O)O)C(=O)O)cc1` (stereo not given in full), the Potency entry was “inactive”.
For the compound `COc1ccc2c(c1OC)C(=O)OC2[C@H]1c2c(cc3c(c2OC)OCO3)CCN1C` (stereo not given in full), the Potency result is “inactive”.
As for `Cn1cc(CNCC2CCN(c3ncc(C(=O)NO)cn3)CC2)c2ccccc21`, the Potency is 0.293 µM (active).
In the case of `CNC(=O)Nc1ccc(-c2nc(N3CC4CCC(C3)O4)c3cnn(C4CCC5(CC4)OCCO5)c3n2)cc1`, the Potency was 0.329 µM (active).
`O=C1NC(=O)C(=Cc2ccc3nccc(-c4ccncc4)c3c2)S1`: the Potency was 6.57 µM (active).
`CC(C(C)N1CC(=O)NC(=O)C1)N1CC(=O)NC(=O)C1` (stereo not given): the Potency result is “inactive”.
As for `COc1cccc2c1C(=O)c1c(O)c3c(c(O)c1C2=O)C[C@@](O)(C(=O)CO)C[C@H]3O[C@H]1C[C@H](N)[C@H](O)[C@H](C)O1`, the Potency is 1.17 µM (active).
Consider `CCS(=O)(=O)Nc1ccc2[nH]c(O)c(C(=Nc3ccc(CN4CCCCC4)cc3)c3ccccc3)c2c1`, for which the Potency was 1.65 µM (active).
As for `CC(C)(N)c1ccc(-c2nc3ccccc3nc2-c2ccccc2)cc1`, the Potency entry is “inactive”.
Then `CC1(C)O[C@@H]2C[C@H]3[C@@H]4CCC5=CC(=O)C=C[C@]5(C)[C@@H]4[C@@H](O)C[C@]3(C)[C@]2(C(=O)CO)O1`, with “inactive”; and `C=C1C(=CC=C2CCC[C@]3(C)[C@@H]([C@H](C)CCCC(C)(C)O)CC[C@@H]23)C[C@@H](O)C[C@@H]1O`, with “inactive”.
